# Assay results reported in PubChem BioAssay AID488975 (Johns Hopkins Ion Channel Center, 2010).
# In all, about 310,000 compounds went through this assay and about 2,600 (0.84%) were called active.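 How the source made its calls: active means B-score over 3 SD under the library average, and starting fluorescence ratio not unusually high; inactive means the rest.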 Many of the other results were omitted from the sample, so actives are more common in it than they were.
# Biological target: High affinity choline transporter 1 (Homo sapiens) (UniProt Q9GZV3)
# Experiment: inhibits the human high affinity choline transporter (AID 488975);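 on B-score: choline stimulus applied at its EC90 after an EC20 pre-addition; B-score computed on integrated fluorescence ratio after choline addition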
# Conditions: CHT-expressing cells, membrane potential dye, choline response, at 10 µM; hits give low values
# Chain of High affinity choline transporter 1 (Homo sapiens) (Q9GZV3 whole entry, looked up): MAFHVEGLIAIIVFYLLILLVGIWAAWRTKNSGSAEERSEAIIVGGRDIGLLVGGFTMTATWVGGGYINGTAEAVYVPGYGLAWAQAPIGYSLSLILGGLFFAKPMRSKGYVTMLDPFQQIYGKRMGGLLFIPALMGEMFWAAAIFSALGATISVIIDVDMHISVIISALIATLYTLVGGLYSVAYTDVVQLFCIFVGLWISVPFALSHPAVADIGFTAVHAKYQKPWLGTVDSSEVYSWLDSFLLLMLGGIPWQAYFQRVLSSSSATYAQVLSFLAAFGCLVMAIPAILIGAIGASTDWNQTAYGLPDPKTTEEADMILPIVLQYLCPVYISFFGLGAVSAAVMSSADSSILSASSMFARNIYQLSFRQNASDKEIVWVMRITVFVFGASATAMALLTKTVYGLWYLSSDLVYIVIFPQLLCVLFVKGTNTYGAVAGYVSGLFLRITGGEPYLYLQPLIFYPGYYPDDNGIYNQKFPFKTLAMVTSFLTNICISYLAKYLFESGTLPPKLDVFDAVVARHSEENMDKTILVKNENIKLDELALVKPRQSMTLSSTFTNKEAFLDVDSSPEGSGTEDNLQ
row,Structure (SMILES),B-score
1,CCN(CC)CCn1cnc2c1c(=O)[nH]c(=O)n2Cc1ccccc1,inactive
2,O=c1c2ccccc2nnn1CSc1nc2sc3c(c2c(=O)n1CC1CCCO1)CCC3 (configuration not stated),-11.3 (active)
3,Nc1nonc1-n1nnc(C(=O)N/N=C/c2ccccc2O)c1CN1CCCC1,inactive
4,CC(C)CN(C(=O)c1ccc2c(c1)OCO2)C1CCS(=O)(=O)C1 (configuration not stated),inactive
5,Cc1cc(NS(=O)(=O)c2ccc(NC(=O)c3cccc(OC(F)F)c3)cc2)nc(C)n1,inactive
6,O=C(O)c1ccc(N/N=C/c2cn(-c3ccccc3)nc2-c2cccs2)cc1,-5.81 (active)
7,O=C(Nc1ccccc1-c1nc2ccccc2[nH]c1=O)c1cccs1,inactive
8,COc1ccccc1CNC(=O)CCn1c(=O)sc2ccccc21,inactive
9,COc1ccc2oc(C(=O)N(CC(C)C)C3CCS(=O)(=O)C3)c(C)c2c1 (configuration not stated),inactive
10,CCOC(=O)N1CCN(C(=O)c2ccc(S(=O)(=O)Nc3cccc(C(F)(F)F)c3)cc2)CC1,inactive
11,CC(Oc1ccc(Br)cc1)C(=O)NCC(c1ccco1)N1CCCCC1 (configuration not stated),inactive
12,CCCCn1c(=O)c(C(C)=O)c(O)c2ccccc21,inactive
13,Cc1cccc(N(Cc2ccccc2)C(=O)c2cc(S(=O)(=O)N3CCOCC3)ccc2F)c1,inactive
14,CCCCCN(C(=O)CCC(=O)OCC(=O)NC1CCC(C)CC1)c1c(N)n(CCCC)c(=O)[nH]c1=O (configuration not stated),inactive
15,CN1CCN(CCCNC(=O)c2ccc(/C=C3\Oc4ccccc4N(Cc4ccc(Cl)cc4)C3=O)cc2)CC1,-7.25 (active)
16,CC(C)CN(C(=O)COC(=O)c1ccc(Cl)c(N)c1)c1c(N)n(Cc2ccccc2)c(=O)[nH]c1=O,inactive
17,Cn1c(=N)n(CC(O)c2ccccc2)c2ccccc21 (configuration not stated),inactive
18,COc1ccccc1CCNC(=O)C(=O)NCCC1CCCCN1S(=O)(=O)c1cccs1 (configuration not stated),inactive
19,O=c1c2ccccc2nnn1CSc1nnnn1-c1ccccc1,inactive
20,CCCCCn1c(=O)[nH]c2cc(C(=O)NCCCN3CCCCC3C)ccc2c1=O (configuration not stated),-6.4 (active)
21,CC(=N\NC(=O)c1cc(Br)ccc1O)/C(=N/O)C(=O)Nc1ccccc1,inactive

row,Structure (SMILES),B-score
1,CCCCN(C(=O)CCNC(=O)NC12CC3CC(CC(C3)C1)C2)c1c(N)n(CCCC)c(=O)[nH]c1=O,inactive
2,N=c1n(Cc2ccc(Cl)cc2)c2ccccc2n1CC(O)c1ccco1 (configuration not stated),-5.25 (active)
3,CC(C)CC(=O)Nc1nnc(S(=O)(=O)N(C)c2ccc(Cl)cc2)s1,inactive
4,COC(=O)c1ccccc1NC(=O)Cn1nc(C(F)(F)F)c2c1CCC2,-5.17 (active)
5,COc1ccc(C2=NOC(Cn3nc(C(=O)NCc4ccc5c(c4)OCO5)cc3-c3ccccc3)C2)cc1 (configuration not stated),inactive
6,COc1nc(OC)nc(N(C)CCO)n1,-12.4 (active)
7,CCC(C)Sc1nnc(-c2c[nH]c3ccccc23)n1CCOC (configuration not stated),inactive
8,O=C(Nc1ccc(F)c([N+](=O)[O-])c1)C1CCCO1 (configuration not stated),inactive
9,COCCn1cnc2c1c(=O)n(Cc1ccc(Br)cc1)c(=O)n2Cc1ccccc1,inactive
10,O=C(CCCn1c(SCC(=O)c2ccccc2)nc2ccccc2c1=O)NCC1CCCO1 (configuration not stated),inactive
11,Cc1ccc(S(=O)(=O)N2CCOCC2)cc1C(=O)Nc1ccccc1N1CCCC1,inactive
12,O=S(=O)(c1cccc(-c2nnc3n2CCCCC3)c1)N1CCOCC1,inactive
13,CCN(CC)CCn1c2c(c(SCC(=O)Nc3ccc(C(C)C)cc3)nc1=O)CCC2,inactive
14,O=C(Cc1ccc(S(=O)(=O)N2CCOCC2)s1)N1CCN(c2ccc(C(F)(F)F)cc2[N+](=O)[O-])CC1,inactive
15,CCOC(=O)C(Cc1ccccc1)NC(=O)CCC(=O)c1ccc(OC)cc1 (configuration not stated),inactive
16,O=C(Nc1ccc(C(=O)N2CCOCC2)cc1)Nc1cccc(C(F)(F)F)c1,inactive
17,Cc1cc(NS(=O)(=O)c2ccc(NC(=O)c3cccnc3)cc2)nc(C)n1,inactive
18,Cc1cc(C)c(-c2c(O)c3ccccc3n(C)c2=O)c(C)c1,inactive
19,CC(C)C(=O)Nc1cccc(NC(=S)NC(=O)C(c2ccccc2)c2ccccc2)c1,inactive
20,Cc1ccc(NS(=O)(=O)c2ccc(F)cc2)nc1,inactive
21,Cc1c(Cl)cccc1NC(=O)NCc1ccc(C)n1C,inactive

row,Structure (SMILES),B-score
1,O=C(c1ccncc1)N1CCN(S(=O)(=O)c2cc(C(F)(F)F)cc(C(F)(F)F)c2)CC1,inactive
2,CC(Oc1cccc(Cl)c1)C(=O)Nc1ccc(S(=O)(=O)Nc2ncccn2)cc1 (configuration not stated),inactive
3,Cc1ccc(C(=O)CSc2ccccc2C(=O)O)cc1,inactive
4,O=C(Nc1ccccc1)c1ccco1,inactive
5,CNCC(O)c1ccc(O)c(O)c1 (configuration not stated),-5.02 (active)
6,O=C(NCCC1CCCCN1S(=O)(=O)c1ccc(F)cc1)C(=O)NC1CC1 (configuration not stated),inactive
7,C/C(=N/NC(=O)c1cc(Cl)ccc1O)C12CC3CC(CC(C3)C1)C2,-7.51 (active)
8,Cc1cccc(-n2ncc(Cl)c(Cl)c2=O)c1,-6.46 (active)
9,CCN(CC)c1ccc(NC(=O)c2ccc(=O)[nH]c2)cc1S(=O)(=O)Nc1ccc(OC)cc1,inactive
10,COc1ccc(NC(=O)CN(C)C(=O)Cc2coc3cc(C)c(C)cc23)cc1,inactive
11,CCOc1ccc(C(=O)Nc2ccc(S(=O)(=O)Nc3cc(C)on3)cc2)cc1,inactive
12,CN(C)Cc1c(C(=O)N/N=C/c2ccccc2OCc2ccc(F)cc2)nnn1-c1nonc1N,inactive
13,CCOC(=O)C1(CCOC)CCN(Cc2ccc(C(=O)OC)cc2)CC1,-7.63 (active)
14,C=C(C)CNC(=O)c1ccc(OC2CCN(C(=O)COC)CC2)cc1,inactive
15,Cc1ccc(CSCC(N)C(=O)O)cc1 (configuration not stated),inactive
16,OC1CN=C2Sc3ccccc3N2C1 (configuration not stated),-5.4 (active)
17,Cc1ccc(S(=O)(=O)CCC(=O)Nc2nnc(CC(C)C)s2)cc1,inactive
18,CCCCCCc1ccc(O)cc1O,-6.74 (active)
19,COc1cc2ccccc2cc1C(=O)Nc1ccc(S(=O)(=O)Nc2cc(C)on2)cc1,-5.68 (active)
20,CN(C)c1ccc(C2N(C)C(=O)c3ccccc3N2C)cc1 (configuration not stated),inactive
